Measured values reported in the supplement of paper PMC4022240.
± gives the standard deviation.

Experiments:
Assay in all cases: peptide microarray binding signal (635 nm), min-max normalized on array (fraction of array maximum); higher = stronger binding
[1] = molecular target: T1, HaloTag-ATRX ADD domain (163-292)
T1 chain: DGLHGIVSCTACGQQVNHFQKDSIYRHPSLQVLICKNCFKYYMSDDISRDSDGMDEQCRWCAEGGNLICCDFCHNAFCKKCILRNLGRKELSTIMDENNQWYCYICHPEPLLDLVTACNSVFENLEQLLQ
In short: (§1)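 Triplicate spots of histone 13-mer peptide–cellulose conjugates with a Cy3 tracer were printed on nitrocellulose and probed for 1 h at 4°C with biotin-labelled HaloTag reader fusions (10 nM to 1 μM) plus streptavidin-Alexa Fluor 647 or rabbit histone antibodies (1:10,000 to 1:2,000) plus anti-rabbit Alexa 647. An Axon GenePix 4000B read the 635 nm channel. Binding signal is the spot-triplicate mean intensity after min-max scaling within each library.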

[2] = molecular target: HaloTag-ING2 PHD (mouse Ing2 200-280)
In short: as §1

[3] = molecular target: anti-H3K4me3 antibody ab8580
In short: as §1

[4] = molecular target: anti-H3K9me3 antibody ab8898
In short: as §1

[5] = peptide region: H3 11-23, peptide modifications: H3R17cit H3K18me1, binder concentration: 1:2,000 dilution
[6] = peptide region: H3 11-23, peptide modifications: H3R17cit H3K18me1, binder concentration: 1:10,000 dilution
[7] = peptide region: H3 20-32, binder concentration: 1:2,000 dilution
[8] = peptide region: H3 20-32, binder concentration: 1:10,000 dilution
[9] = peptide region: H3 11-23, peptide modifications: H3R17me2a H3K18me1, binder concentration: 1:2,000 dilution
[10] = peptide region: H3 11-23, peptide modifications: H3R17me2a H3K18me1, binder concentration: 1:10,000 dilution
[11] = peptide region: H3 11-23, peptide modifications: H3R17me2s H3K18ac, binder concentration: 1:2,000 dilution
[12] = peptide region: H3 11-23, peptide modifications: H3R17me2s H3K18ac, binder concentration: 1:10,000 dilution
[13] = peptide region: H3 11-23, peptide modifications: H3R17me2a H3K18me3, binder concentration: 1:2,000 dilution
[14] = peptide region: H3 11-23, peptide modifications: H3R17me2a H3K18me3, binder concentration: 1:10,000 dilution
[15] = peptide region: H3 11-23, peptide modifications: H3R17me1 H3K18me1, binder concentration: 1:2,000 dilution
[16] = peptide region: H3 11-23, peptide modifications: H3R17me1 H3K18me1, binder concentration: 1:10,000 dilution
[17] = peptide region: H3 11-23, peptide modifications: H3R17me2a H3K18me2, binder concentration: 1:2,000 dilution
[18] = peptide region: H3 11-23, peptide modifications: H3R17me2a H3K18me2, binder concentration: 1:10,000 dilution
[19] = peptide region: H3 11-23, peptide modifications: H3R17me2a H3K18ac, binder concentration: 1:2,000 dilution
[20] = peptide region: H3 11-23, peptide modifications: H3R17me2a H3K18ac, binder concentration: 1:10,000 dilution
[21] = peptide region: H3 11-23, peptide modifications: H3R17me2s, binder concentration: 1:2,000 dilution
[22] = peptide region: H3 11-23, peptide modifications: H3R17me2s, binder concentration: 1:10,000 dilution
[23] = peptide region: H3 11-23, peptide modifications: H3R17cit, binder concentration: 1:2,000 dilution
[24] = peptide region: H3 11-23, peptide modifications: H3R17cit, binder concentration: 1:10,000 dilution

B1: H3 11-23 T G G K A P Rcit Kme Q L A T K (peptide)
chain: TGGKAPRKQLATK
peptide microarray binding signal ([1]; peptide region: H3 11-23, peptide modifications: H3R17cit H3K18me1, binder concentration: 50 nM): 0.00524 ± 6.5e-05
peptide microarray binding signal ([1]; peptide region: H3 11-23, peptide modifications: H3R17cit H3K18me1, binder concentration: 500 nM): 0.009239 ± 4.5e-05
peptide microarray binding signal ([2]; peptide region: H3 11-23, peptide modifications: H3R17cit H3K18me1, binder concentration: 10 nM): 0.00382 ± 0.00016
peptide microarray binding signal ([2]; peptide region: H3 11-23, peptide modifications: H3R17cit H3K18me1, binder concentration: 100 nM): 0.014 ± 0.0031
peptide microarray binding signal [3, 5]: 0.00383 ± 0.00052
peptide microarray binding signal [3, 6]: 0.0028 ± 0.00018
peptide microarray binding signal [4, 5]: 0.000846 ± 5.8e-05
peptide microarray binding signal [4, 6]: 0.000807

B2: H3 20-32 L A T K A A R K S A P A T (peptide)
chain: LATKAARKSAPAT
peptide microarray binding signal ([1]; peptide region: H3 20-32, binder concentration: 50 nM): 0.00505 ± 0.00047
peptide microarray binding signal ([1]; peptide region: H3 20-32, binder concentration: 500 nM): 0.00533 ± 9e-05
peptide microarray binding signal ([2]; peptide region: H3 20-32, binder concentration: 10 nM): 0.00806 ± 9.3e-05
peptide microarray binding signal ([2]; peptide region: H3 20-32, binder concentration: 100 nM): 0.0106 ± 0.00016
peptide microarray binding signal [3, 7]: 0.00249 ± 7e-05
peptide microarray binding signal [3, 8]: 0.00262 ± 4e-05
peptide microarray binding signal [4, 7]: 0.000982 ± 2.1e-05
peptide microarray binding signal [4, 8]: 0.00167

B3: H3 11-23 T G G K A P Rme2a Kme Q L A T K (peptide)
chain: TGGKAPRKQLATK
peptide microarray binding signal ([1]; peptide region: H3 11-23, peptide modifications: H3R17me2a H3K18me1, binder concentration: 50 nM): 0.0073 ± 0.00016
peptide microarray binding signal ([1]; peptide region: H3 11-23, peptide modifications: H3R17me2a H3K18me1, binder concentration: 500 nM): 0.0126 ± 0.0004
peptide microarray binding signal ([2]; peptide region: H3 11-23, peptide modifications: H3R17me2a H3K18me1, binder concentration: 10 nM): 0.00949 ± 0.00068
peptide microarray binding signal ([2]; peptide region: H3 11-23, peptide modifications: H3R17me2a H3K18me1, binder concentration: 100 nM): 0.0322 ± 0.008
peptide microarray binding signal [3, 9]: 0.00823 ± 0.0013
peptide microarray binding signal [3, 10]: 0.00496 ± 0.00085
peptide microarray binding signal [4, 9]: 0.00281 ± 0.00028
peptide microarray binding signal [4, 10]: 0.00173 ± 1.7e-05

B4: H3 11-23 T G G K A P Rme2s Kac Q L A T K (peptide)
chain: TGGKAPRKQLATK
peptide microarray binding signal ([1]; peptide region: H3 11-23, peptide modifications: H3R17me2s H3K18ac, binder concentration: 50 nM): 0.00658 ± 0.00084
peptide microarray binding signal ([1]; peptide region: H3 11-23, peptide modifications: H3R17me2s H3K18ac, binder concentration: 500 nM): 0.0081 ± 0.0003
peptide microarray binding signal ([2]; peptide region: H3 11-23, peptide modifications: H3R17me2s H3K18ac, binder concentration: 10 nM): 0.00776 ± 0.00012
peptide microarray binding signal ([2]; peptide region: H3 11-23, peptide modifications: H3R17me2s H3K18ac, binder concentration: 100 nM): 0.0133 ± 0.00095
peptide microarray binding signal [3, 11]: 0.00415 ± 0.00025
peptide microarray binding signal [3, 12]: 0.00468 ± 0.00016
peptide microarray binding signal [4, 11]: 0.00156 ± 4.6e-05
peptide microarray binding signal [4, 12]: 0.001441 ± 1.4e-05

B5: H3 11-23 T G G K A P Rme2a Kme3 Q L A T K (peptide)
chain: TGGKAPRKQLATK
peptide microarray binding signal ([1]; peptide region: H3 11-23, peptide modifications: H3R17me2a H3K18me3, binder concentration: 50 nM): 0.0133 ± 0.00073
peptide microarray binding signal ([1]; peptide region: H3 11-23, peptide modifications: H3R17me2a H3K18me3, binder concentration: 500 nM): 0.0186 ± 0.0037
peptide microarray binding signal ([2]; peptide region: H3 11-23, peptide modifications: H3R17me2a H3K18me3, binder concentration: 10 nM): 0.0148 ± 0.0037
peptide microarray binding signal ([2]; peptide region: H3 11-23, peptide modifications: H3R17me2a H3K18me3, binder concentration: 100 nM): 0.0224 ± 0.0093
peptide microarray binding signal [3, 13]: 0.284 ± 0.098
peptide microarray binding signal [3, 14]: 0.305 ± 0.1
peptide microarray binding signal [4, 13]: 0.0475 ± 0.015
peptide microarray binding signal [4, 14]: 0.0213 ± 0.0043

B6: H3 11-23 T G G K A P Rme Kme Q L A T K (peptide)
chain: TGGKAPRKQLATK
peptide microarray binding signal ([1]; peptide region: H3 11-23, peptide modifications: H3R17me1 H3K18me1, binder concentration: 50 nM): 0.009 ± 0.00036
peptide microarray binding signal ([1]; peptide region: H3 11-23, peptide modifications: H3R17me1 H3K18me1, binder concentration: 500 nM): 0.018 ± 0.0028
peptide microarray binding signal ([2]; peptide region: H3 11-23, peptide modifications: H3R17me1 H3K18me1, binder concentration: 10 nM): 0.0114 ± 0.001
peptide microarray binding signal ([2]; peptide region: H3 11-23, peptide modifications: H3R17me1 H3K18me1, binder concentration: 100 nM): 0.0208 ± 0.0062
peptide microarray binding signal [3, 15]: 0.00808 ± 0.0017
peptide microarray binding signal [3, 16]: 0.00622 ± 0.0014
peptide microarray binding signal [4, 15]: 0.0021 ± 0.00037
peptide microarray binding signal [4, 16]: 0.00161 ± 4.1e-05

B7: H3 11-23 T G G K A P Rme2a Kme2 Q L A T K (peptide)
chain: TGGKAPRKQLATK
peptide microarray binding signal ([1]; peptide region: H3 11-23, peptide modifications: H3R17me2a H3K18me2, binder concentration: 50 nM): 0.00937 ± 0.0035
peptide microarray binding signal ([1]; peptide region: H3 11-23, peptide modifications: H3R17me2a H3K18me2, binder concentration: 500 nM): 0.011 ± 0.00034
peptide microarray binding signal ([2]; peptide region: H3 11-23, peptide modifications: H3R17me2a H3K18me2, binder concentration: 10 nM): 0.0112 ± 0.0018
peptide microarray binding signal ([2]; peptide region: H3 11-23, peptide modifications: H3R17me2a H3K18me2, binder concentration: 100 nM): 0.0143 ± 0.00077
peptide microarray binding signal [3, 17]: 0.00423 ± 0.00094
peptide microarray binding signal [3, 18]: 0.0032 ± 0.00019
peptide microarray binding signal [4, 17]: 0.00186 ± 6.1e-05
peptide microarray binding signal [4, 18]: 0.001787 ± 1.7e-05

B8: H3 11-23 T G G K A P Rme2a Kac Q L A T K (peptide)
chain: TGGKAPRKQLATK
peptide microarray binding signal ([1]; peptide region: H3 11-23, peptide modifications: H3R17me2a H3K18ac, binder concentration: 50 nM): 0.00671 ± 0.00026
peptide microarray binding signal ([1]; peptide region: H3 11-23, peptide modifications: H3R17me2a H3K18ac, binder concentration: 500 nM): 0.0144 ± 0.001
peptide microarray binding signal ([2]; peptide region: H3 11-23, peptide modifications: H3R17me2a H3K18ac, binder concentration: 10 nM): 0.00967 ± 0.00055
peptide microarray binding signal ([2]; peptide region: H3 11-23, peptide modifications: H3R17me2a H3K18ac, binder concentration: 100 nM): 0.0188 ± 0.0034
peptide microarray binding signal [3, 19]: 0.00549 ± 0.00049
peptide microarray binding signal [3, 20]: 0.0302 ± 0.033
peptide microarray binding signal [4, 19]: 0.00273 ± 0.00027
peptide microarray binding signal [4, 20]: 0.00427 ± 0.0013

B9: H3 11-23 T G G K A P Rme2s K Q L A T K (peptide)
chain: TGGKAPRKQLATK
peptide microarray binding signal ([1]; peptide region: H3 11-23, peptide modifications: H3R17me2s, binder concentration: 50 nM): 0.00332 ± 8.4e-05
peptide microarray binding signal ([1]; peptide region: H3 11-23, peptide modifications: H3R17me2s, binder concentration: 500 nM): 0.00543 ± 0.00073
peptide microarray binding signal ([2]; peptide region: H3 11-23, peptide modifications: H3R17me2s, binder concentration: 10 nM): 0.003163 ± 1.7e-05
peptide microarray binding signal ([2]; peptide region: H3 11-23, peptide modifications: H3R17me2s, binder concentration: 100 nM): 0.00411 ± 0.00034
peptide microarray binding signal [3, 21]: 0.001 ± 5.2e-05
peptide microarray binding signal [3, 22]: 0.00108
peptide microarray binding signal [4, 21]: 0.00128 ± 0.00017
peptide microarray binding signal [4, 22]: 0.0011 ± 4e-05

B10: H3 11-23 T G G K A P Rcit K Q L A T K (peptide)
chain: TGGKAPRKQLATK
peptide microarray binding signal ([1]; peptide region: H3 11-23, peptide modifications: H3R17cit, binder concentration: 50 nM): 0.00364 ± 6.7e-05
peptide microarray binding signal ([1]; peptide region: H3 11-23, peptide modifications: H3R17cit, binder concentration: 500 nM): 0.0192 ± 0.00046
peptide microarray binding signal ([2]; peptide region: H3 11-23, peptide modifications: H3R17cit, binder concentration: 10 nM): 0.00794 ± 0.00039
peptide microarray binding signal ([2]; peptide region: H3 11-23, peptide modifications: H3R17cit, binder concentration: 100 nM): 0.0168 ± 0.0043
peptide microarray binding signal [3, 23]: 0.000302 ± 4.1e-05
peptide microarray binding signal [3, 24]: 0.00148 ± 0.00015
peptide microarray binding signal [4, 23]: 0.00122 ± 4.2e-05
peptide microarray binding signal [4, 24]: 0.0015 ± 6.7e-05
